FAK blocker = FAK kinase inhibitors, primary screen, biochemical; Focal adhesion kinase 1 (Homo sapiens), Q05397; biochemical FAK kinase activity assay; inhibition, %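 (tested at 7 µM)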; 0.84% of 97,000 active; in the data active means inhibition above about 19%;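 further: 0% = DMSO and 100% = reference compound high control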
ERb coact inh = inhibitors of ERβ-SRC1 coactivator interaction, primary screen, biochemical, TR-FRET, ERβ LBD, SRC-1 peptide | Estrogen receptor beta (Homo sapiens), Q92731 | TR-FRET ER-beta LBD / SRC1-Cy5 peptide binding; receptor agonist-loaded with 1 µM estradiol | inhibition, % at 25.6 µM | 1.3% of 86,000 active;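 active means compounds whose percent inhibition of the receptor-coactivator binding signal exceeds about 50% in the single-dose screen, limit read from the data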;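 further: 0% = receptor plus peptide wells without compound and 100% = peptide-only wells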
Target sequence (Q92731 whole entry, looked up, the tested form may be a part): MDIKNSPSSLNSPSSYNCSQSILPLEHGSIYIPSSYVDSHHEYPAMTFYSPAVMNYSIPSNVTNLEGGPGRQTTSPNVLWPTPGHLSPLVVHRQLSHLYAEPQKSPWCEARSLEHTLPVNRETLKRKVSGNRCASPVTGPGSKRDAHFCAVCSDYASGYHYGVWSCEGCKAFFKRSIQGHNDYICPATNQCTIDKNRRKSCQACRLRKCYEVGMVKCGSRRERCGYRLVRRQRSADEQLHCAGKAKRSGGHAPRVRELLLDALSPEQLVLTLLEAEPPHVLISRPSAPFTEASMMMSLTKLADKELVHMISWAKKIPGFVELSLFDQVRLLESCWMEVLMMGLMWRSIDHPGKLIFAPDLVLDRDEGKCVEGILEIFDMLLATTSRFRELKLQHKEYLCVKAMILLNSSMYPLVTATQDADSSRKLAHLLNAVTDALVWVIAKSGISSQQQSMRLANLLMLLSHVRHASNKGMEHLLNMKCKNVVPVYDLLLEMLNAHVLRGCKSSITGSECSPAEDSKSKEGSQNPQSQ
ERa SRC1 pot = enhancers of ERα–SRC-1 coactivator binding, primary screen, biochemical, TR-FRET, ERα LBD, low estradiol. TR-FRET ERalpha-LBD/SRC-Cy5 coactivator binding, 2 h; 100 = basal binding, no effect. coactivator binding (% of control), % at 25.6 µM. 1.3% of 86,000 active. AID 639, 2007; in the data active means activity above about 200%;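 further: binding measured in presence of low estradiol as agonist stimulus; 0% = peptide alone without receptor and 100% = receptor with peptide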
Candida biofilm = clotrimazole potentiators killing Candida biofilms, primary screen, with clotrimazole, Alamar Blue; inhibition, % at 6 µM; C. albicans biofilm + clotrimazole; 0.14% of 85,000 active;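 active means inhibition above 20%; inactive means inhibition below 20%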;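 further: preformed 24 hr biofilms exposed to compound for 48 hr; 0% = biofilm without compound and 100% = blank killed by clotrimazole plus chlorhexidine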
Smad3 FoxH1 inh = Smad3/FoxH1 peptide binding inhibitors, primary screen, biochemical, TR-FRET. Mothers against decapentaplegic homolog 3 (Homo sapiens), P84022. TR-FRET Smad3/Dy647-FoxH1 peptide binding, europium anti-His. inhibition, % at 25 µM. 0.29% of 88,000 active;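 active means compounds that reduce the energy-transfer binding signal between the protein and its labelled peptide by more than half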;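 further: 0% = Smad3 plus labelled peptide maximal FRET and 100% = peptide-only background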
ERa SRC1 inh = ERα–SRC-1 coactivator interaction inhibitors, primary screen, biochemical, TR-FRET, ERα LBD, estradiol-bound. Estrogen receptor (Homo sapiens), P03372. TR-FRET ER-alpha LBD / SRC-1 peptide. inhibition, % at 25.6 µM. 1.7% of 86,000 active; in the data active means inhibition above about 50%;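 further: 0% = receptor plus peptide control and 100% = peptide only without receptor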
* hit, by the source's call; . = not tested or not shown; [ ] = dose if it differs, or a comment. Most compounds without a hit are left out; they make up all but 3.3% or so of the library.

SMILES	FAK blocker	ERb coact inh	ERa SRC1 pot	Candida biofilm	Smad3 FoxH1 inh	ERa SRC1 inh
CN(C(=O)c1ccncc1)c1nnc(-c2ccccn2)s1	3	3	73	-3	-9	-1
CCOc1ccc(-c2nnn(CC(=O)c3ccc4c(c3)OCCO4)n2)cc1	-6	-21	213*	2	1	-11
CSc1nc2ccc3nc(NC(=O)c4ccccc4)sc3c2s1	-15	48	223*[fluorescence artefact?]	6	3	55*[fluorescence artefact?]
CSc1nnc2c3cc(F)ccc3n(Cc3ccccc3)c2n1	.	19	336*	0	-261	16
O=C(Cc1coc2cc3c(cc12)CCC3)OCc1cc(=O)n2c(n1)sc1ccccc12	17	72*	136	10	12	76*
CCC(=O)Oc1c(-c2ccccc2)c2nc3ccccc3nc2c2ccccc12	0	47	221*[fluorescence artefact?]	1	36	39
NC(N)=NC(N)=Nc1c(F)c(F)c(F)c(F)c1F	.	.	.	.	56*	.
C=CCn1c(N)c(-c2nc3ccccc3n2C)sc1=S	3	2	91	0	-22	5
C=CCOC(=O)C1C(=O)CC(C)(O)C(C(=O)OCC=C)C1c1ccc(OCC)cc1 (centres undefined)	-8	-3	118	3	-3	-2
Cc1ccccc1OCC(=O)N(Cc1nc(-c2ccccc2)no1)C(C)C	-2	-6	323*[fluorescence artefact?]	3	-12	-2
Cc1ccc2oc(-c3ccc(NC(=O)CC(C)C)cc3)nc2c1	3	15	225*[fluorescence artefact?]	0	10	-1
COC(=O)C1=C(C)NC(C)=C(C(=O)OC)C1C(=O)OCC(=O)N1c2ccccc2CC1C (centres undefined)	-2	26	86	2	15	-2
O=C1c2ccccc2C(=O)N1c1ccc(S(=O)(=O)N2CCN(c3ccccc3)CC2)cc1	0	10	91	-1	-17	-1
CN1CCN(NC(=O)c2cc([N+](=O)[O-])cc([N+](=O)[O-])c2)CC1	-3	.	.	.	.	.
COc1ccc2nc(SCC(=O)N3CCN(c4ccc(F)cc4)CC3)c(C#N)cc2c1	-2	19	481*[fluorescence artefact?]	4	4	14
O=C(Nc1cc(C(F)(F)F)ccc1N1CCCCC1)c1ccco1	4	2	693*[fluorescence artefact?]	4	2	-9
COc1ccc(N2CCN(C(=O)Cn3c(=O)[nH]c4ccsc4c3=O)CC2)cc1	.	-2	101	1	5	4
Cc1ccc(NS(=O)(=O)c2cccc(C(=O)OCC(=O)NCc3ccco3)c2)cc1	.	45	92	.	3	53*
Cc1ccccc1Nc1nnc(SCC(=O)NCc2ccco2)s1	15	54*	51	8	-4	85*[fluorescence artefact?]
CCCC(=O)Nc1nc2nc(-c3ccccc3)cc(-c3ccccc3)n2n1	2	2	91	6	-11	15
COCCCNC(=O)/C=C/c1ccc(Cl)cc1Cl	3	.	.	.	.	.
O=c1c2[nH]c3ccccc3c2ncn1CCN1CCNCC1	-2	3	110	2	9	5
COc1ccc(/C=C(/C#N)c2cccnc2)cc1OC	.	13	108	-2	4	4
NC1=N[C@@H](c2ccc(Cl)cc2)N(c2ccc(S(N)(=O)=O)cc2)C(N)=N1	.	.	.	.	6	.
O=C(O)[C@H]([C@H]1NCCS1)N1Cc2ccccc2C1	.	.	.	.	12	.
O=C(NCc1ccc(Cl)cc1)c1cc(-c2cccs2)on1	1	14	98	7	-2	95*
CSc1cccc(NC(=O)CN(c2ccccc2)S(=O)(=O)N(C)C)c1	19	37	61	-4	-1	50*
COc1ccc(-c2ccc(-c3noc(-c4ccccc4C)n3)c(OC)n2)cc1	6	23	230*[fluorescence artefact?]	6	0	-3
COc1ccc(NC(=O)CSc2nc3c(c(=O)n2-c2ccc(C)cc2)SCC3)c(OC)c1	.	-7	118	-1	11	2

Source: PubChem (several laboratories)
